Laboratory results as given in PMC7862700, “An all-to-all approach to the identification of sequence-specific readers for epigenetic DNA modifications on cytosine”.

Assays:
Experiment in all cases: DAPPL (digital affinity profiling via proximity ligation, sequencing); 10 mM Tris-HCl pH 7.5, 50 mM NaCl, 1 mM DTT, 4% glycerol, room temperature, 30 min; GST-TFs on glutathione beads, 16-mer random dsDNA library, 0.1% formaldehyde crosslink after washing; high values mean tight binding
[1] = target: T1, FLI1 (Homo sapiens, UniProt Q01543 1-452); details: protein: recombinant; tags: N-terminal GST; dsDNA, one strand shown
T1 sequence: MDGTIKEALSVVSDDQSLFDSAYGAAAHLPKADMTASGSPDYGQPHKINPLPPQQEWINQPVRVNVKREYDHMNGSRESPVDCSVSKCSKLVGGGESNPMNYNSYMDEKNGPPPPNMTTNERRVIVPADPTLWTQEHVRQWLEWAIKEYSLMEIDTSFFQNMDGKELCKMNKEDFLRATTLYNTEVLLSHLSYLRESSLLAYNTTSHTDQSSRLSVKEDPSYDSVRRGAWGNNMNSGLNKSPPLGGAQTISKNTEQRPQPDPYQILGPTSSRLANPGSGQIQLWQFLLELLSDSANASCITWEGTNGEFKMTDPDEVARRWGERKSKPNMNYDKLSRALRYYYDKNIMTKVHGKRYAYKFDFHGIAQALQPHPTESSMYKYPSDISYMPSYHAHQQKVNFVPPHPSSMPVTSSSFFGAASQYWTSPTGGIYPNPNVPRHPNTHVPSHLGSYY
Summary of the method: (§1)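 Binding signal is given per hexamer as its read frequency for a factor divided by its frequency in the tag-only sample. GST-fused human transcription factors were expressed in yeast, captured on glutathione beads, barcoded with DNA and pooled with that sample, then incubated with 200 nmole of a 16-mer random double-stranded DNA library in Tris/NaCl/DTT/glycerol buffer for 30 min at room temperature. The pools were then washed, crosslinked, proximity-ligated, amplified by PCR and sequenced on an Illumina NextSeq500.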

[2] = target: T2, ELK1 (Homo sapiens, UniProt P19419 1-428); details: protein: recombinant; tags: N-terminal GST; dsDNA, one strand shown
T2 sequence: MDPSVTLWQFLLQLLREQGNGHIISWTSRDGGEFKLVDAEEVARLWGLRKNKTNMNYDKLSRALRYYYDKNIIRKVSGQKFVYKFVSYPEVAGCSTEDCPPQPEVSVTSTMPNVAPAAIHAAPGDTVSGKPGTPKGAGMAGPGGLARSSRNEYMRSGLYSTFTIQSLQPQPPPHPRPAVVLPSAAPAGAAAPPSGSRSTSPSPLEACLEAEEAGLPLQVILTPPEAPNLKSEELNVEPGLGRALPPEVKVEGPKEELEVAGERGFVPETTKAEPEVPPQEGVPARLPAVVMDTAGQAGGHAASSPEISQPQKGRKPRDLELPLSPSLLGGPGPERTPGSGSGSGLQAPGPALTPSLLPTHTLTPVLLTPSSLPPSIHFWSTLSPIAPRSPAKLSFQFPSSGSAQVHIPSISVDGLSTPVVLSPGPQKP
Summary of the method: as §1

[3] = target: T3, GABPA (Homo sapiens, UniProt Q06546 1-454); details: protein: recombinant; tags: N-terminal GST; dsDNA, one strand shown
T3 sequence: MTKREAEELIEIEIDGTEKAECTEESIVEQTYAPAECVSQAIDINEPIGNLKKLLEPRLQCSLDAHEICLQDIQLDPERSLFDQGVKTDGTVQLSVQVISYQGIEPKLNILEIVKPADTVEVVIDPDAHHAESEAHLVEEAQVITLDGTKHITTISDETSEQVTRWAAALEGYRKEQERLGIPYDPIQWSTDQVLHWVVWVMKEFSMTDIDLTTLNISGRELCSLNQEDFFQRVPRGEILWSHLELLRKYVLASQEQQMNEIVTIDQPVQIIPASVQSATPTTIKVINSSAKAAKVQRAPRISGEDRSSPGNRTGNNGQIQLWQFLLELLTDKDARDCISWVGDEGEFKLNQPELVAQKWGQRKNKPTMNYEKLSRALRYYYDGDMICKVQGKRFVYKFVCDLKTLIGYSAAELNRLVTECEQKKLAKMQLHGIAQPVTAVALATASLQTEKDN
Summary of the method: as §1

[4] = target: T4, ERG (Homo sapiens, UniProt P11308 1-479); details: protein: recombinant; tags: N-terminal GST; dsDNA, one strand shown
T4 sequence: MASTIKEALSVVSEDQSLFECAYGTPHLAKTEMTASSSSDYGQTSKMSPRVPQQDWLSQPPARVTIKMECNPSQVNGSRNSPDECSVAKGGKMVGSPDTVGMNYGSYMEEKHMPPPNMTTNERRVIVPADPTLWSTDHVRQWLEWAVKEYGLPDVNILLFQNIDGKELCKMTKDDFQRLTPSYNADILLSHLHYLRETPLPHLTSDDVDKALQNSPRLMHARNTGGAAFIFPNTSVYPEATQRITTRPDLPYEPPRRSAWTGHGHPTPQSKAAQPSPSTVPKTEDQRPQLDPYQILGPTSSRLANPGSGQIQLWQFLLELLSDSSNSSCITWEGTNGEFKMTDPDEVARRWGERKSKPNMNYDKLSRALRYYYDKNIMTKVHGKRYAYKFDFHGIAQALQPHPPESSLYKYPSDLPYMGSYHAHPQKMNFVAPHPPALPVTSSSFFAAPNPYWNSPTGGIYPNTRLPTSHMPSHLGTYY
Summary of the method: as §1

[5] = target: ELF1 (Homo sapiens, UniProt P32519 1-619); details: protein: recombinant; tags: N-terminal GST; dsDNA, one strand shown
Summary of the method: as §1

[6] = target: T5, EHF (Homo sapiens, UniProt Q9NZC4 1-300); details: protein: recombinant; tags: N-terminal GST; dsDNA, one strand shown
T5 sequence: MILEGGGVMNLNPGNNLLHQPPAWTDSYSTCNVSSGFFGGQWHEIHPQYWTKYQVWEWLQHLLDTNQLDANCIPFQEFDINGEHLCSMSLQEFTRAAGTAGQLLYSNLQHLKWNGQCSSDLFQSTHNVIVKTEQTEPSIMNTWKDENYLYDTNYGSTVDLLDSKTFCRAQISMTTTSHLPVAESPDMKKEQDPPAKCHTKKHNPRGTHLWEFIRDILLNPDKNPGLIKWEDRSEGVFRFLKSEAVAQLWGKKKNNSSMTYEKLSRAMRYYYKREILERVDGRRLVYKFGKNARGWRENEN
Summary of the method: as §1

[7] = target: SPI1 (Homo sapiens, UniProt P17947 1-270); details: protein: recombinant; tags: N-terminal GST; dsDNA, one strand shown
Summary of the method: as §1

[8] = target: SPIB (Homo sapiens, UniProt Q01892 1-262); details: protein: recombinant; tags: N-terminal GST; dsDNA, one strand shown
Summary of the method: as §1

[9] = target: T6, ELK3 (Homo sapiens, UniProt P41970 1-407); details: protein: recombinant; tags: N-terminal GST; dsDNA, one strand shown
T6 sequence: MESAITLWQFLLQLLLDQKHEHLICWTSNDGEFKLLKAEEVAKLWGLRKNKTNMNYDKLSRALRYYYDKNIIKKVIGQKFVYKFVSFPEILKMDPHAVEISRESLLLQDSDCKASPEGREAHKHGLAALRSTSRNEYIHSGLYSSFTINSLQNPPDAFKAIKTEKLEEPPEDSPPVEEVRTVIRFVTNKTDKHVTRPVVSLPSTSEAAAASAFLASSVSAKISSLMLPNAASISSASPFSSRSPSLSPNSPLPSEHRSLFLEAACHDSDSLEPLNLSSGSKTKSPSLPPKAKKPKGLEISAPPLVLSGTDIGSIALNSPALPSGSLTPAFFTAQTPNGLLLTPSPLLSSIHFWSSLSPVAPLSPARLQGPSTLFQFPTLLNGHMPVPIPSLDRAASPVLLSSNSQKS
Summary of the method: as §1

[10] = target: T7, FEV (Homo sapiens, UniProt Q99581 1-238); details: protein: recombinant; tags: N-terminal GST; dsDNA, one strand shown
T7 sequence: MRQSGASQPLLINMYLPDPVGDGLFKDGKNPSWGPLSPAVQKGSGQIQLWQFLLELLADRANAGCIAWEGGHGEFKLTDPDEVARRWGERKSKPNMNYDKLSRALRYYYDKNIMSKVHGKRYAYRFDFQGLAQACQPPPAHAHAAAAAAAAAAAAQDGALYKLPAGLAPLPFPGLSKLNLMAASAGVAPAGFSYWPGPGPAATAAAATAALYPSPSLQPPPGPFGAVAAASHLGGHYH
Summary of the method: as §1

[11] = target: ETV5 (Homo sapiens, UniProt P41161 1-510); details: protein: recombinant; tags: N-terminal GST; dsDNA, one strand shown
Summary of the method: as §1

[12] = target: HSF1 (Homo sapiens, UniProt Q00613 1-529); details: protein: recombinant; tags: N-terminal GST; chain copies: 3; dsDNA, one strand shown
Summary of the method: as §1

[13] = target: T8, SPIC (Homo sapiens, UniProt Q8N5J4 1-248); details: protein: recombinant; tags: N-terminal GST; dsDNA, one strand shown
T8 sequence: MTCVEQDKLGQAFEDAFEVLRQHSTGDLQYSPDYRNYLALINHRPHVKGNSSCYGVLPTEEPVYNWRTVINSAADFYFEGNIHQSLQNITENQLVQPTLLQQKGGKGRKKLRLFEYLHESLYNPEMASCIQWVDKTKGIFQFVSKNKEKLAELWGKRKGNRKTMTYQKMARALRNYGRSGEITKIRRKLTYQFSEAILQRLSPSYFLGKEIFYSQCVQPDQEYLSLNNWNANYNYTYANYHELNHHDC
Summary of the method: as §1

[14] = target: ELF4 (Homo sapiens, UniProt Q99607 1-663); details: protein: recombinant; tags: N-terminal GST; dsDNA, one strand shown
Summary of the method: as §1

[15] = target: T9, ELK4 (Homo sapiens, UniProt P28324-2 1-405); details: protein: recombinant; tags: N-terminal GST; dsDNA, one strand shown
T9 sequence: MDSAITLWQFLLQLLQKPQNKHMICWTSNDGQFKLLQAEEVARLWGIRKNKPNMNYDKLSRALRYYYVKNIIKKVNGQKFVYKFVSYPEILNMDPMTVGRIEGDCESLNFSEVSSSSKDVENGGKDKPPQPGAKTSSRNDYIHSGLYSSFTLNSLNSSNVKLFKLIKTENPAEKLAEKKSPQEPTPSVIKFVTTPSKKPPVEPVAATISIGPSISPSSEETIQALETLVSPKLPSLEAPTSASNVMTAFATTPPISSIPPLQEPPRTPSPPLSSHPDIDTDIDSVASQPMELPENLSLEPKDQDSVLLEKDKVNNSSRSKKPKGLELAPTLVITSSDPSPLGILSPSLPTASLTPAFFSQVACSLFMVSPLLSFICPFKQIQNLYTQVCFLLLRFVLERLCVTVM
Summary of the method: as §1

[16] = target: T10, ETV2 (Homo sapiens, UniProt O00321 1-342); details: protein: recombinant; tags: N-terminal GST; dsDNA, one strand shown
T10 sequence: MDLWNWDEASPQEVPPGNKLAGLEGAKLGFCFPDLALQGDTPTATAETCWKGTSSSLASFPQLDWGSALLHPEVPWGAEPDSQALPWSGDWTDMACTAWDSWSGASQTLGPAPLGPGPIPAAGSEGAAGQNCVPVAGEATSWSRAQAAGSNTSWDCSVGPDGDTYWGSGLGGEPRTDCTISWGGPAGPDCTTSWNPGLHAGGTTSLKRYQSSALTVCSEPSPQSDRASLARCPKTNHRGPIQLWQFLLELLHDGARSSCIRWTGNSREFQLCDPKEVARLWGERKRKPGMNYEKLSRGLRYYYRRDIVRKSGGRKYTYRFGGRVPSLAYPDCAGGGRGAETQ
Summary of the method: as §1

[17] = target: T11, ELF3 (Homo sapiens, UniProt P78545 1-371); details: protein: recombinant; tags: N-terminal GST; dsDNA, one strand shown
T11 sequence: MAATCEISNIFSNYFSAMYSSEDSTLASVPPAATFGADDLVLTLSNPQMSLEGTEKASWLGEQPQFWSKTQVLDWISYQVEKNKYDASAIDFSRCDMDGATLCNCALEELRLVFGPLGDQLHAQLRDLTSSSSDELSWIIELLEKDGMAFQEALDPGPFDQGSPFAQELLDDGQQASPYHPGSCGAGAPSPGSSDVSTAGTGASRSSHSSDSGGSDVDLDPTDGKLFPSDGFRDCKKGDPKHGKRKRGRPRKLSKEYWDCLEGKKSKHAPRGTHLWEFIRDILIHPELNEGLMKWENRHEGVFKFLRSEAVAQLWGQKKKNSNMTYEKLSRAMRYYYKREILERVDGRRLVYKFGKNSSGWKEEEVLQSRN
Summary of the method: as §1

[18] = target: CRX (Homo sapiens, UniProt O43186 1-299); details: protein: recombinant; tags: N-terminal GST; dsDNA, one strand shown
Summary of the method: as §1

[19] = target: ETV1 (Homo sapiens, UniProt P50549 1-477); details: protein: recombinant; tags: N-terminal GST; dsDNA, one strand shown
Summary of the method: as §1

Chain of SPIB (Q01892 whole entry): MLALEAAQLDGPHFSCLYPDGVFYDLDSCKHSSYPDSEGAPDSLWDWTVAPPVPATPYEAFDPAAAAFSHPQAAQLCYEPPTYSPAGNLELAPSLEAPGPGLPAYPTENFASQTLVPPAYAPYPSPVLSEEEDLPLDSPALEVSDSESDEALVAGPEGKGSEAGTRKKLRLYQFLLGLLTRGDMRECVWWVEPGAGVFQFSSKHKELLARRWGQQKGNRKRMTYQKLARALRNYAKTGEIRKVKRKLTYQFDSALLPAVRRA
Chain of ELF1 (P32519 whole entry): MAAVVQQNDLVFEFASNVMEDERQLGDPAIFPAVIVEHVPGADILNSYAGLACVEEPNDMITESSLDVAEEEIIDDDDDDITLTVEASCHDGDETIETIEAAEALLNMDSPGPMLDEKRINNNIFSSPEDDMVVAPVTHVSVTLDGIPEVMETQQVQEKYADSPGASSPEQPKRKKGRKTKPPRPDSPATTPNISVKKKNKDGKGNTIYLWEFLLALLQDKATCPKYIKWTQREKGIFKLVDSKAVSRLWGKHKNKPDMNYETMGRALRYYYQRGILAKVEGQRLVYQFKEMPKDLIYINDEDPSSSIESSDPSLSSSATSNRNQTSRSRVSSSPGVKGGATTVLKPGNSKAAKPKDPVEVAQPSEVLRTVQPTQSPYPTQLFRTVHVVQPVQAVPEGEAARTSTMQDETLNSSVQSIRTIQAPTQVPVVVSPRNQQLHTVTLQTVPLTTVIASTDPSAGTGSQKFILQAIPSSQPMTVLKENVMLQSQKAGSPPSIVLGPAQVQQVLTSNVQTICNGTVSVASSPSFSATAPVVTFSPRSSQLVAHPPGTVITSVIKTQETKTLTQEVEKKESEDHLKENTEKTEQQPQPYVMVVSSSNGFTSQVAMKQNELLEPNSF
Chain of CRX (O43186 whole entry): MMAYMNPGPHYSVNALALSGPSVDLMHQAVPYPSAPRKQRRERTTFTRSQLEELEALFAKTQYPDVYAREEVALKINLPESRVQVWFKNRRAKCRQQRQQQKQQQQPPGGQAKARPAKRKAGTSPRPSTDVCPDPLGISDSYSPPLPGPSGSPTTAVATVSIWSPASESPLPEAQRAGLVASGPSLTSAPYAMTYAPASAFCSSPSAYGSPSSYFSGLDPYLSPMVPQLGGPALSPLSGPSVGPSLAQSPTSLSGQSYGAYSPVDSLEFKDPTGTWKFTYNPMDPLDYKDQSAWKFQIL
Chain of ELF4 (Q99607 whole entry): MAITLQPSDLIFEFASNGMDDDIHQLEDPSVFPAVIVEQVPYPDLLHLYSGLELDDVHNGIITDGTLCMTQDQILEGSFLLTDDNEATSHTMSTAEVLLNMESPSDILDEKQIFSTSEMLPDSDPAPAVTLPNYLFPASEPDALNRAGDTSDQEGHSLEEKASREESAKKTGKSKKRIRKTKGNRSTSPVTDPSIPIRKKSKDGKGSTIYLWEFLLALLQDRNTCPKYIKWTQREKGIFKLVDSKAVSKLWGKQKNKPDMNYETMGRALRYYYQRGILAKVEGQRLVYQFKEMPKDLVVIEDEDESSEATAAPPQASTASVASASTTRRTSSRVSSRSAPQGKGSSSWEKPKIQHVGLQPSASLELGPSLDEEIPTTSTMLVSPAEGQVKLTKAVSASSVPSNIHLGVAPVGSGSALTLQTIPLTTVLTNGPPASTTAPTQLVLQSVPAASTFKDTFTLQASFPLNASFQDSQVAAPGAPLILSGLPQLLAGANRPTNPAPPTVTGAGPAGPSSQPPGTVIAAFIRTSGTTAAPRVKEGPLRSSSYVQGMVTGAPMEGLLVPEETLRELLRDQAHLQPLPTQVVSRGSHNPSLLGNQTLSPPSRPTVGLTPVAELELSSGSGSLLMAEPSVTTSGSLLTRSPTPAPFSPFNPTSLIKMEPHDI
Chain of ETV1 (P50549 whole entry): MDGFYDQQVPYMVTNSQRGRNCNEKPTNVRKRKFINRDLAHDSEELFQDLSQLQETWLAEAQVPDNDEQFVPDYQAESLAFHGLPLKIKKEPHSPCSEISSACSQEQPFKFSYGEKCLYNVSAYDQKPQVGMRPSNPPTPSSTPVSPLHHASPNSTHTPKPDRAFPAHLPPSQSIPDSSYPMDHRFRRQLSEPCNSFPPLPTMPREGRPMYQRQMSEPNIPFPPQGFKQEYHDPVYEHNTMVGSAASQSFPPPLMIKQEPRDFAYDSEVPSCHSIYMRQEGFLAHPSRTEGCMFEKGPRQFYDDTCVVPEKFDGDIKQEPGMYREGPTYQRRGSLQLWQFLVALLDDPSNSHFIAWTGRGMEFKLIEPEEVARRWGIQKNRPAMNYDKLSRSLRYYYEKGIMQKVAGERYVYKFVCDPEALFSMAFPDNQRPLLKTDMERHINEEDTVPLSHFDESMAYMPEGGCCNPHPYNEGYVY
Chain of HSF1 (Q00613 whole entry): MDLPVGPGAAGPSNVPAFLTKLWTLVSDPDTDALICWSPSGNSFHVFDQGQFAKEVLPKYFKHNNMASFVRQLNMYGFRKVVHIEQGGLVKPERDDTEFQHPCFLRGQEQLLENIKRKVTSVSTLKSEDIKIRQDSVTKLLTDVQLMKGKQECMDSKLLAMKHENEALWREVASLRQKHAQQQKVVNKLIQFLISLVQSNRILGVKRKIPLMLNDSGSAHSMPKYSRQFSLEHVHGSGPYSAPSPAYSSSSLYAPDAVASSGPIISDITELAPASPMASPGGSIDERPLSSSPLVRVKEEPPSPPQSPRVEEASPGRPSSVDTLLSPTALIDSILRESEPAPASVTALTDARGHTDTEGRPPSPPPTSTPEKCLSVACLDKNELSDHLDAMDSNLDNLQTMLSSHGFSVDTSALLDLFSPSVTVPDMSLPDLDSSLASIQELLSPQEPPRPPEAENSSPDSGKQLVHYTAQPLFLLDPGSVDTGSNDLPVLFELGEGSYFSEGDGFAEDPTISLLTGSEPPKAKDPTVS
Chain of ETV5 (P41161 whole entry): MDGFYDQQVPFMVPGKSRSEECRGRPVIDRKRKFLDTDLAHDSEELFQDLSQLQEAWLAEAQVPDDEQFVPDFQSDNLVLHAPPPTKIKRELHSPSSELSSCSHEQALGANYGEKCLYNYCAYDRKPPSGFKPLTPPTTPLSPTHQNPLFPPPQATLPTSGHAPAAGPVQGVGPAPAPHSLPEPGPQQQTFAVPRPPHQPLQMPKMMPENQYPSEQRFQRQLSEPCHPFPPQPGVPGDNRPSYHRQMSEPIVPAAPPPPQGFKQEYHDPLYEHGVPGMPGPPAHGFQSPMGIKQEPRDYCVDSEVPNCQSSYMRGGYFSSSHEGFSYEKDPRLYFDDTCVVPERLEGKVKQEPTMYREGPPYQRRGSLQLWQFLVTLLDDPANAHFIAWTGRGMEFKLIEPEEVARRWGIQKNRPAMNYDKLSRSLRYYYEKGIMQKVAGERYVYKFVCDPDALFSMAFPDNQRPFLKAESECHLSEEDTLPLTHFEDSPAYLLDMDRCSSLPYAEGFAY

ATTCAC
binding signal [1]: 1.23 fold enrichment (6-mer frequency, TF over GST control)
binding signal [2]: 1.2 fold enrichment (6-mer frequency, TF over GST control)
binding signal [3]: 1.22 fold enrichment (6-mer frequency, TF over GST control)
binding signal [4]: 1.27 fold enrichment (6-mer frequency, TF over GST control)
binding signal [5]: 1.34 fold enrichment (6-mer frequency, TF over GST control)
binding signal [6]: 1.2 fold enrichment (6-mer frequency, TF over GST control)
binding signal [7]: 1.16 fold enrichment (6-mer frequency, TF over GST control)
binding signal [8]: 1.2 fold enrichment (6-mer frequency, TF over GST control)
binding signal [9]: 1.35 fold enrichment (6-mer frequency, TF over GST control)
binding signal [10]: 1.23 fold enrichment (6-mer frequency, TF over GST control)
binding signal [11]: 1.21 fold enrichment (6-mer frequency, TF over GST control)
binding signal [12]: 1.13 fold enrichment (6-mer frequency, TF over GST control)
binding signal [13]: 1.1 fold enrichment (6-mer frequency, TF over GST control)
binding signal [14]: 1.31 fold enrichment (6-mer frequency, TF over GST control)
binding signal [15]: 1.35 fold enrichment (6-mer frequency, TF over GST control)
binding signal [16]: 1.21 fold enrichment (6-mer frequency, TF over GST control)
binding signal [17]: 1.27 fold enrichment (6-mer frequency, TF over GST control)
binding signal [18]: 1.14 fold enrichment (6-mer frequency, TF over GST control)
binding signal [19]: 1.29 fold enrichment (6-mer frequency, TF over GST control)
